Source: the supplement of paper PMC3334620
The full ranking holds about 33,000 sequences; the median of “E-score (-0.5 to 0.5)” is about -0.012, and the highest 2% start at about 0.27. Shown is part of a subset that was picked to be rich in the highest values.

These sequences were tested against T1, Vhr1 (UniProt P40522) (assay: PBM E-score (8-mer binding enrichment) (E-score (-0.5 to 0.5)); higher = stronger / more preferred TF binding). Settings: protein concentration: 200 nM; construct: GST-full length.
T1 sequence: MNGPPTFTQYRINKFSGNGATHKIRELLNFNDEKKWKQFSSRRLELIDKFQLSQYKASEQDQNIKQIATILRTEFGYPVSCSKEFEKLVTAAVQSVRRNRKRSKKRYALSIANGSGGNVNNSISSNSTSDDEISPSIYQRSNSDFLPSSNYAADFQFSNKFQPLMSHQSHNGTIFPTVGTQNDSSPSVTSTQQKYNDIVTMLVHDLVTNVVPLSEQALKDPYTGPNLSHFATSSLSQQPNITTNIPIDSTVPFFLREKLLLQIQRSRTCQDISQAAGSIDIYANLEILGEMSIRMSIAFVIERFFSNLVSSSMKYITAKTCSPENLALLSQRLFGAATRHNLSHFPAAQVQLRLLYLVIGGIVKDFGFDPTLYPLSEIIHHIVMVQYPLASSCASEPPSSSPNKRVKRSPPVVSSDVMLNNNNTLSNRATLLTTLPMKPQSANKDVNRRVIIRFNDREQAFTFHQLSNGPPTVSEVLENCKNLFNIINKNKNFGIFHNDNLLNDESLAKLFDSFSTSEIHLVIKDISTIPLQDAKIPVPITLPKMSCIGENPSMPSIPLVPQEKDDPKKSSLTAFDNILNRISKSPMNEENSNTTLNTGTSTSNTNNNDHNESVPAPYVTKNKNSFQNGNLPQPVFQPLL
How it was run: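 Masliner-normalised scans of fluorescent anti-GST signal were the basis for scoring. That signal came from GST-tagged yeast transcription factors applied at about 100-200 nM to double-stranded universal all-10-mer Agilent arrays on fresh or once-stripped slides. Each ungapped eight-base word, pooled with its reverse complement, received an E-score from the Universal PBM Analysis Suite.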

Sequence | PBM E-score
ACAGTATG | 0.277
CACGAATA | 0.066
CAAGTCAC | 0.284
GTGCAAAC | -0.0932
CCCGAGTA | 0.184
ACGTATCC | -0.194
TCTACTCA | 0.112
AGGACTGA | -0.143
AAGTACTC | 0.0478
CAAGGCAC | -0.0306
CACGAGTC | 0.324
ACAGTACT | 0.0536
CGCCACGA | -0.0781
ACTAGAGT | 0.0036
GCTTAGAA | -0.117
ACCGATGA | 0.00055
CGACTACA | 0.272
ATTAACTG | 0.224
CGACTAAA | 0.0758
CTACTTCC | -0.0528
CATCATAA | 0.133
ACCAACCA | 0.163

Sequence | PBM E-score
AAACAAGA | 0.121
CGGATCTA | -0.0646
CGGAATCC | 0.0628
CACAGACG | 0.104
ACAGTCAC | 0.242
ACAATCAT | 0.231
AAATCACA | 0.0215
CCGTTACG | -0.0486
AAGTCATC | 0.323
AGACTCCG | 0.225
ACCGCCCT | -0.0373
ACTCATCA | 0.32
AACCAATT | 0.0547
AATGAGTC | 0.426
CCTCATGA | 0.0599
ACTCACCT | 0.244
CCTGAGTC | 0.461
ATTCACGG | 0.0271
GGTCTTTA | -0.0868
ATTAGCGA | 0.142
AGGAATCG | 0.0478
GAATCAGA | 0.319

Sequence | PBM E-score
ACTCATCT | 0.199
AGATGACC | -0.0573
CCTATGAC | 0.0237
CACACATA | 0.204
AGTCATAT | 0.421
CATAATCA | 0.308
ACACGGAT | 0.287
CAAAGAGA | -0.299
CCGAATGC | -0.0649
AGAGTCGA | 0.157
AAGACTCC | 0.158
GAGTTGGC | 0.161
CTACTGAA | 0.132
GCAGTCTA | -0.0301
ATTCGGCC | 0.0234
ACACCCAT | 0.191
AGTTAGTA | 0.137
GGCGACTA | 0.212
AGGGGGCA | -0.151
CGCCCTCA | -0.16
AATGGCTC | 0.137
ACTACCAC | 0.175

Sequence | PBM E-score
CACACCTG | 0.207
CGCGGGCC | 0.187
ATAATCAA | 0.0618
CTAAGGAC | -0.0588
CGAATAAG | 0.0236
ACACAGCG | 0.312
GAGTGTAA | 0.0325
AACACACT | 0.205
GCTCATCA | 0.109
AGTATATC | 0.0944
GGACGCTA | -0.324
ATGTGTCA | 0.143
AGCCATGG | 0.281
GATATATC | 0.0354
ATCCATCC | 0.156
ACGTTGGA | 0.0766
ATTAGTCG | 0.279
AAGTCAGC | 0.281
TCTTTCCA | -0.157
GTAATGTA | -0.131
